ChEMBL document CHEMBL1961873, “Compounds: GSK PKIS; Assays: Nanosyn kinase panel” (2012)

Legend:
[1] = molecular target: Calcium/calmodulin-dependent protein kinase type II subunit alpha (Homo sapiens) (UniProt Q9UQM7); details: at 1 µM;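 note: reported value is a mean percent inhibition of CAMK2A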
[2] = molecular target: Calcium/calmodulin-dependent protein kinase type II subunit delta (Homo sapiens) (UniProt Q13557); details: at 0.1 µM
[3] = molecular target: Calcium/calmodulin-dependent protein kinase type II subunit delta (Homo sapiens) (UniProt Q13557); details: at 1 µM
[4] = molecular target: T1, Calcium/calmodulin-dependent protein kinase type IV (Homo sapiens) (UniProt Q16566); details: at 0.1 µM
T1 sequence (whole entry): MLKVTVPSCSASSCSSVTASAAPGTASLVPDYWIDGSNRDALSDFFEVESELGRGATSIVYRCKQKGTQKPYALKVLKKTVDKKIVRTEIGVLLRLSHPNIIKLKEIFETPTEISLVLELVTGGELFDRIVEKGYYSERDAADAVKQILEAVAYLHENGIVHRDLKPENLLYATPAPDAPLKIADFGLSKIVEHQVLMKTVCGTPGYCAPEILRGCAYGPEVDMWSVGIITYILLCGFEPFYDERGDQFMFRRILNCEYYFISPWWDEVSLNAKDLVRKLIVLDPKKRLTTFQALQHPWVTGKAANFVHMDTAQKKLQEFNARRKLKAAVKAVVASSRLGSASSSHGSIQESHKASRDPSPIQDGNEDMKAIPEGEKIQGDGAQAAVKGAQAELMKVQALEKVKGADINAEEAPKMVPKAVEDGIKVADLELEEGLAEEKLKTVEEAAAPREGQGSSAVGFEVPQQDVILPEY

[5] = molecular target: T1, Calcium/calmodulin-dependent protein kinase type IV (Homo sapiens); details: at 1 µM
[6] = molecular target: T2, Serine/threonine-protein kinase Chk1 (Homo sapiens) (UniProt O14757); details: at 0.1 µM
T2 sequence (whole entry): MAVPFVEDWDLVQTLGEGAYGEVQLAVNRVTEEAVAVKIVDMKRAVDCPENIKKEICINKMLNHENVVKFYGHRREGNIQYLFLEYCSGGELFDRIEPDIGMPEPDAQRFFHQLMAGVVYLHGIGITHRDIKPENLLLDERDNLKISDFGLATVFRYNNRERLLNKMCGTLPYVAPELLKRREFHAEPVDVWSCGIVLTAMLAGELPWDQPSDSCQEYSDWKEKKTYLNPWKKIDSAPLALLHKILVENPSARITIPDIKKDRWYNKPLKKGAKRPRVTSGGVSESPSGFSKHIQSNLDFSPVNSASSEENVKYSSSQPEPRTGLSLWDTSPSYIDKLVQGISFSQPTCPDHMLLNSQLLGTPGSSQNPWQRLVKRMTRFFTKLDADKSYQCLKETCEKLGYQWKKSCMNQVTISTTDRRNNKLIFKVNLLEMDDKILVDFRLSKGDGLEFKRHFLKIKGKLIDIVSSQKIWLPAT

[7] = molecular target: T2, Serine/threonine-protein kinase Chk1 (Homo sapiens); details: at 1 µM
[8] = molecular target: Serine/threonine-protein kinase Chk2 (Homo sapiens) (UniProt O96017); details: at 0.1 µM
Serine/threonine-protein kinase Chk2 (Homo sapiens), sequence (O96017 whole entry): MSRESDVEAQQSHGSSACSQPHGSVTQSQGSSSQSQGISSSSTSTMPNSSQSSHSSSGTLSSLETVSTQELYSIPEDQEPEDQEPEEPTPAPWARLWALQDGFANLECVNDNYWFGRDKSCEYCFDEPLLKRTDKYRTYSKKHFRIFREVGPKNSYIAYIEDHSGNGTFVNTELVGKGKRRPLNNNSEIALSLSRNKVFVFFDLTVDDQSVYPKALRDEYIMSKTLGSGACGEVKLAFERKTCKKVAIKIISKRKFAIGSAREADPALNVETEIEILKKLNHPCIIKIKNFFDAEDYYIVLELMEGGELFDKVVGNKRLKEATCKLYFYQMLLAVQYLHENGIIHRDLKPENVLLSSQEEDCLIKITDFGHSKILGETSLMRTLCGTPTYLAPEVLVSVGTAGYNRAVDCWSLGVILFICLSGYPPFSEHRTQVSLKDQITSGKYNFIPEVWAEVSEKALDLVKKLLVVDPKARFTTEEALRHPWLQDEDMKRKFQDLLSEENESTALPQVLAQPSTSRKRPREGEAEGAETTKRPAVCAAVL

[9] = molecular target: Serine/threonine-protein kinase Chk2 (Homo sapiens) (UniProt O96017); details: at 1 µM
[10] = molecular target: Death-associated protein kinase 1 (Homo sapiens) (UniProt P53355); details: at 0.1 µM
Death-associated protein kinase 1 (Homo sapiens), sequence (P53355 whole entry, looked up): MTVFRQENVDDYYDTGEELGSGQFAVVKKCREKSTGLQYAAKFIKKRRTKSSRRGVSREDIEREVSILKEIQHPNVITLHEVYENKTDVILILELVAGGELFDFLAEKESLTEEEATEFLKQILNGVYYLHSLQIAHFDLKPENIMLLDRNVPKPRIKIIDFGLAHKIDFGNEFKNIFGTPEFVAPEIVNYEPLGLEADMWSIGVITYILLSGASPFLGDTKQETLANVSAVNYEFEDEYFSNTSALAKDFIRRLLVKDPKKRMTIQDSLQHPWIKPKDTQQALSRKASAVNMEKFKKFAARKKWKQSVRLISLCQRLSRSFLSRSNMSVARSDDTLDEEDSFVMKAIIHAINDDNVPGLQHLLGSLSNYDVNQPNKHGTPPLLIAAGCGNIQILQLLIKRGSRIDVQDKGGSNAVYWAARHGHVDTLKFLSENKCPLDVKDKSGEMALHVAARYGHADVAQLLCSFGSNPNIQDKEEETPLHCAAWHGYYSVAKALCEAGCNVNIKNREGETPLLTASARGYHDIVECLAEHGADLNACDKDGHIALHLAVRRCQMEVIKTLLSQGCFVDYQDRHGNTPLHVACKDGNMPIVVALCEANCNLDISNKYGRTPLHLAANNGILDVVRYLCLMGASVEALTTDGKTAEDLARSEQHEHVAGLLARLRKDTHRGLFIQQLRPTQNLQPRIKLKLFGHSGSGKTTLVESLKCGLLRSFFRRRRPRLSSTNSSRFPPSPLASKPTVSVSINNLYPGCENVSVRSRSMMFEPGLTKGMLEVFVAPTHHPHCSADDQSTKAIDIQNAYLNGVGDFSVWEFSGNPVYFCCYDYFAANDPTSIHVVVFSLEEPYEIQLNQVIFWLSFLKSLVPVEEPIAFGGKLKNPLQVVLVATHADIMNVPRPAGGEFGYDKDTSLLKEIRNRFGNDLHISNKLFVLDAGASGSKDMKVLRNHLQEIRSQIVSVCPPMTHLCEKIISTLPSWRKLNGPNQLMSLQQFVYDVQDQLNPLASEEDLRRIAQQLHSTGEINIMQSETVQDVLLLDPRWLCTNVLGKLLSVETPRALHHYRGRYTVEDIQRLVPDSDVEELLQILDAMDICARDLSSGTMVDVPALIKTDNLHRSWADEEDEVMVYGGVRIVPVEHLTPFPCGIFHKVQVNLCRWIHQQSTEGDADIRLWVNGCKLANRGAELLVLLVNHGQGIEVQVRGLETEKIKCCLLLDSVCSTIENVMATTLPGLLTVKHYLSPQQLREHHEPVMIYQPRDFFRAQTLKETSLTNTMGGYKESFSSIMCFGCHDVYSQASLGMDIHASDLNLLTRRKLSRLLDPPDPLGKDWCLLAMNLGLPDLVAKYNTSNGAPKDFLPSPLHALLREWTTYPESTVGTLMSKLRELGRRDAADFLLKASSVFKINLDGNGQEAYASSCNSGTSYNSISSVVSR

[11] = molecular target: Death-associated protein kinase 1 (Homo sapiens) (UniProt P53355); details: at 1 µM
[12] = molecular target: T3, Serine/threonine-protein kinase DCLK2 (Homo sapiens) (UniProt Q8N568); details: at 0.1 µM
T3 sequence (whole entry): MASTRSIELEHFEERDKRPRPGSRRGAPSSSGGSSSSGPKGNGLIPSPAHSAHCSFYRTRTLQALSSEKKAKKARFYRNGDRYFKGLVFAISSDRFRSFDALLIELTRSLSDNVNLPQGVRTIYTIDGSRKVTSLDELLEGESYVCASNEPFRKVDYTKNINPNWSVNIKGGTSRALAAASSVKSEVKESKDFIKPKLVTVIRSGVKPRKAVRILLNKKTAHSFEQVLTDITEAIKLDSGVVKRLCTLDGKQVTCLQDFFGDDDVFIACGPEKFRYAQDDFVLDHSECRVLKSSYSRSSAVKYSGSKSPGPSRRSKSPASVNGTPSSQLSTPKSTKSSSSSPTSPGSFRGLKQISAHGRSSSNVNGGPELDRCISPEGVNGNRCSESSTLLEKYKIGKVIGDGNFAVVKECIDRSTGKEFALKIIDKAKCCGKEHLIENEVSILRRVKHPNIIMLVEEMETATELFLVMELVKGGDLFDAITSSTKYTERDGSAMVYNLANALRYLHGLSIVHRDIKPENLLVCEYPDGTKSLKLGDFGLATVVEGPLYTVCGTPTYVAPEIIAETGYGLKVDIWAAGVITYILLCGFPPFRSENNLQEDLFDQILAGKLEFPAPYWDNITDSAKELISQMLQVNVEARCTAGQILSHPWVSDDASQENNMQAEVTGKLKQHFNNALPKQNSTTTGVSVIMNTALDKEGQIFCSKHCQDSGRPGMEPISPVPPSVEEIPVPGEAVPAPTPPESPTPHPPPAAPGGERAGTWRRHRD

[13] = molecular target: T3, Serine/threonine-protein kinase DCLK2 (Homo sapiens); details: at 1 µM
[14] = molecular target: MAP kinase-activated protein kinase 2 (Homo sapiens) (UniProt P49137); details: at 0.1 µM
MAP kinase-activated protein kinase 2 (Homo sapiens), sequence (P49137 whole entry, looked up): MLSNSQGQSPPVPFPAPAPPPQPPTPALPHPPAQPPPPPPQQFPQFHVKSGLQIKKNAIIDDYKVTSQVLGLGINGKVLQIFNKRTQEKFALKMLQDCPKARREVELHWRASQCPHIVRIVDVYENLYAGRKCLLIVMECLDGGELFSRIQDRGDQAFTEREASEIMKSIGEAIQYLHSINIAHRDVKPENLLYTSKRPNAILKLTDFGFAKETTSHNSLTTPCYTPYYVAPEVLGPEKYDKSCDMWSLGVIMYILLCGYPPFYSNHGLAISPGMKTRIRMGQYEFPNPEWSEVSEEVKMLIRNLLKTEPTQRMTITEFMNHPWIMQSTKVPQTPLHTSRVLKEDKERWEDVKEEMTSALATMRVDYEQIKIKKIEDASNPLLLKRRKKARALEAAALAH

[15] = molecular target: MAP kinase-activated protein kinase 2 (Homo sapiens) (UniProt P49137); details: at 1 µM
[16] = molecular target: MAP kinase-activated protein kinase 3 (Homo sapiens) (UniProt Q16644); details: at 0.1 µM
MAP kinase-activated protein kinase 3 (Homo sapiens), sequence (Q16644 whole entry, looked up): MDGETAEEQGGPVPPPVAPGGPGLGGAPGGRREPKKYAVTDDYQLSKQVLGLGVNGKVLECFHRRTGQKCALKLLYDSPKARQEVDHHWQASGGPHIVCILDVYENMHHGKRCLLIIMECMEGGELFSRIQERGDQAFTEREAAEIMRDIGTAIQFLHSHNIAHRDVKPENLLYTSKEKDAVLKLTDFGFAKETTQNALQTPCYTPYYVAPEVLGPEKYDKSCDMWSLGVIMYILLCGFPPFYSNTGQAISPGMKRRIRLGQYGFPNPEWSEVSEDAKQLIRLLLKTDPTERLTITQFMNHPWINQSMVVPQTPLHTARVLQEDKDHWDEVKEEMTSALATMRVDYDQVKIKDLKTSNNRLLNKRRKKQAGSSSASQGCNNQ

[17] = molecular target: MAP kinase-activated protein kinase 3 (Homo sapiens) (UniProt Q16644); details: at 1 µM
[18] = molecular target: Serine/threonine-protein kinase MARK1 (Homo sapiens) (UniProt Q9P0L2); details: at 0.1 µM
Serine/threonine-protein kinase MARK1 (Homo sapiens), sequence (Q9P0L2 whole entry, looked up): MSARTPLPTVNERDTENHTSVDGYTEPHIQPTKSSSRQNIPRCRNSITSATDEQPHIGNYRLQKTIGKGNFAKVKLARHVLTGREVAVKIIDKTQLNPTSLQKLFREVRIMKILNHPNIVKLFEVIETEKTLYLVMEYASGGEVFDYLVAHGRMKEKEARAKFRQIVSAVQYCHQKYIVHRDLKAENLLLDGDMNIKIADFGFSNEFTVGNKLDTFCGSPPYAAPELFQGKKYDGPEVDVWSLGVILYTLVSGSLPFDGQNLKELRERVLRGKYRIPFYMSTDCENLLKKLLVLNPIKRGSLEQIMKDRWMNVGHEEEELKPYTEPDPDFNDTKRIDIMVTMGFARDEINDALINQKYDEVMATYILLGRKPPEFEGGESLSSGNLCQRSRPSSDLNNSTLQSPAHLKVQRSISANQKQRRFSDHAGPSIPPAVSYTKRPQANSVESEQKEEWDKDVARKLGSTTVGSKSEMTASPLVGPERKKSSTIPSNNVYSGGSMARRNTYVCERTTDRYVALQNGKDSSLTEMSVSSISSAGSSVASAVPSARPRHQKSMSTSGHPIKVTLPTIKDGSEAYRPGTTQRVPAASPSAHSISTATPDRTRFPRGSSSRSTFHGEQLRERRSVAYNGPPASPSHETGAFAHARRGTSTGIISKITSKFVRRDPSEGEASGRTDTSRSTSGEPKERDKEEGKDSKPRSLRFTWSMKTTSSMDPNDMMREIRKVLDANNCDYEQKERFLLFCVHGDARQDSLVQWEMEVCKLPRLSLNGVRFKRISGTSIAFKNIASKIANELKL

[19] = molecular target: Serine/threonine-protein kinase MARK1 (Homo sapiens) (UniProt Q9P0L2); details: at 1 µM
[20] = molecular target: MAP/microtubule affinity-regulating kinase 3 (Homo sapiens) (UniProt P27448); details: at 0.1 µM;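 note: mean percent inhibition of MARK3 kinase activity, measured within the GSK PKIS screening panel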
MAP/microtubule affinity-regulating kinase 3 (Homo sapiens), sequence (P27448 whole entry, looked up): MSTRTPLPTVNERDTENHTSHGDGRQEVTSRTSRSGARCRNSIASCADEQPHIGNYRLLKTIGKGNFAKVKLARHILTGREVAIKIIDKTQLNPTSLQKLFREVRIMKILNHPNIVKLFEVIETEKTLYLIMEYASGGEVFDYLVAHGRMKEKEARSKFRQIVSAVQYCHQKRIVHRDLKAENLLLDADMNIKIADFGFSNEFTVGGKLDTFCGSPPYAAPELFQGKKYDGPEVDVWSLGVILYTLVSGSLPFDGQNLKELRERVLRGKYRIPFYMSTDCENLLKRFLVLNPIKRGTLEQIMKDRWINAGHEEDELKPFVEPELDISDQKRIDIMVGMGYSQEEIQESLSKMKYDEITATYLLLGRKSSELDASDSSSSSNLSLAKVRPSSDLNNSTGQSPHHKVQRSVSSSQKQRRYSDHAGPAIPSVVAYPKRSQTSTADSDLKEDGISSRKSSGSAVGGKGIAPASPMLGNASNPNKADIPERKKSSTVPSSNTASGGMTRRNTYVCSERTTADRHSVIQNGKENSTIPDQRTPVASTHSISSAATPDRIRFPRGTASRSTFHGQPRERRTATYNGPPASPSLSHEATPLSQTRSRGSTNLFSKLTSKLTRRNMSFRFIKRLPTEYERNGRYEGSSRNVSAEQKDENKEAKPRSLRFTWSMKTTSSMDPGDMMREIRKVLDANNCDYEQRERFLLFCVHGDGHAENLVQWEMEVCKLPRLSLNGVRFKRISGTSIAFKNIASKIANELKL

Calcium/calmodulin-dependent protein kinase type II subunit delta (Homo sapiens), sequence (Q13557 whole entry): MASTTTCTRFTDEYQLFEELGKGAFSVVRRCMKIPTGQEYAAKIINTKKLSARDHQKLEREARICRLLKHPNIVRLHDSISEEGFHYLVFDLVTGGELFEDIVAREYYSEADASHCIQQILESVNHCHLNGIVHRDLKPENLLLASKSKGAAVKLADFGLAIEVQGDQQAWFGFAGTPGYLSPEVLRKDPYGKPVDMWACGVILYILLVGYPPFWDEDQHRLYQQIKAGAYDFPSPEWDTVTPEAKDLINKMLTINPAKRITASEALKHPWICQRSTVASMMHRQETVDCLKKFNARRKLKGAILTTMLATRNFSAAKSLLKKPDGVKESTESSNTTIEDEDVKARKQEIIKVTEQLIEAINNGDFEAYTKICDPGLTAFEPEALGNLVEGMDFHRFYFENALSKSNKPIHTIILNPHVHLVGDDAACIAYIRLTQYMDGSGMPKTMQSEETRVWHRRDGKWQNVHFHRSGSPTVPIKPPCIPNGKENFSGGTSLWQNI

Row | Compound | inhibition [1] [%] | inhibition [2] [%] | inhibition [3] [%] | inhibition [4] [%] | inhibition [5] [%] | inhibition [6] [%] | inhibition [7] [%] | inhibition [8] [%] | inhibition [9] [%] | inhibition [10] [%] | inhibition [11] [%] | inhibition [12] [%] | inhibition [13] [%] | inhibition [14] [%] | inhibition [15] [%] | inhibition [16] [%] | inhibition [17] [%] | inhibition [18] [%] | inhibition [19] [%] | inhibition [20] [%]
1 | C/C(Nc1ccc(S(N)(=O)=O)cc1)=C1/C(=O)Nc2ccccc21 | -2.07 | -2.27 | 3.2 | -2.35 | -0.89 | 4.5 | 10.1 | -0.44 | 14.5 | 1.47 | 1.66 | 4.83 | 2.32 | -0.92 | -0.57 | -0.79 | -0.11 | 4.3 | 32.8 | 2.37
2 | CCS(=O)(=O)c1ccc(OC)c(Nc2ncc(-c3ccccc3Cl)o2)c1 | 3.37 | 1.45 | 1.43 | 2.52 | 0.4 | 5.3 | 5.1 | -1.42 | -0.76 | 4.59 | 4.97 | -0.26 | 5.11 | 0.24 | -0.21 | 2.9 | 3.29 | 0.31 | 0.38 | 1.45
3 | CNC(=O)c1cncc(/C=C/c2c(C)cccc2C)c1 | 3.13 | 1.04 | 1.43 | 2.28 | 0.99 | -0.79 | 0.19 | -0.74 | -0.03 | 0.17 | 0.45 | -0.24 | -2.53 | 0.41 | -0.68 | 0.6 | 0.25 | 0.88 | 0.89 | 0.44
4 | NCc1ccc(-n2c(-c3nonc3N)nc3cnccc32)cc1 | 7.05 | 6.42 | 15.2 | -0.16 | 4.15 | 8.32 | 12.3 | 2.9 | 6.29 | 7.02 | 9.98 | -0.49 | 2.47 | 1.78 | 1.8 | 4.33 | 4.65 | 6.36 | 23.2 | 5.76
5 | NC(=O)c1ccc(Oc2nccc(-c3c(-c4ccc(F)cc4)ncn3C3CCNCC3)n2)cc1 | 4.37 | 4.24 | 6.79 | 0.24 | 2.66 | -2.66 | 1.07 | -1.09 | 0.46 | -2.59 | -3.98 | 0.57 | 1.94 | 0.01 | 1.79 | 17.6 | 30.8 | 2.78 | 4.16 | 3.42
6 | Fc1ccc(-c2ncn(CCCN3CCOCC3)c2-c2ccncc2)cc1 | 1.91 | 1.48 | 2.85 | 1.75 | 2.08 | 2.08 | -1.19 | -0.55 | -1.12 | 0.52 | 2.3 | -1.56 | 5.36 | -0.27 | -0.32 | 3.13 | 14.5 | 0.51 | 0.81 | 2.21
